Test results from PubChem BioAssay (NCI).
This is part of a sample that, as a whole, favours compounds with a hit. Of some 83,000 tested, about 20% had one in any assay.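 Treatment: one concentration, 48 hours, 96-well format. Scoring: percent growth, with anything below 10 considered active.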 Active and inactive are the calls of the source.

Columns and labels:
Experiment in all cases: NCI-60 one-dose screen, 48 h (100 = growth as untreated, 0 = no growth, -100 = all killed)
Details in all cases: 10 µM unless noted
HCT-15 colon = system: HCT-15 colon
HT29 colon = system: HT29 colon
SNB-75 CNS = system: SNB-75 CNS
SNB-19 CNS = system: SNB-19 CNS
U251 CNS = system: U251 CNS
SK-MEL-5 melanoma = system: SK-MEL-5 melanoma
UACC-62 melanoma = system: UACC-62 melanoma
LOX IMVI melanoma = system: LOX IMVI melanoma
SK-MEL-28 melanoma = system: SK-MEL-28 melanoma
SK-MEL-2 melanoma = system: SK-MEL-2 melanoma
UO-31 renal = system: UO-31 renal
TK-10 renal = system: TK-10 renal
ACHN renal = system: ACHN renal
CAKI-1 renal = system: CAKI-1 renal
CCRF-CEM leukemia = system: CCRF-CEM leukemia
MOLT-4 leukemia = system: MOLT-4 leukemia
SN12C renal = system: SN12C renal
A498 renal = system: A498 renal
EKVX NSCLC = system: EKVX NSCLC

Measured: growth

O=C(CCCCC(=O)N/N=C\c1ccccc1O)N/N=C\c1ccccc1O
active: SK-MEL-5 melanoma -14.9%
inactive: HCT-15 colon 21% | HT29 colon 69.1% | SNB-75 CNS 69.6% | SNB-19 CNS 38.9% | U251 CNS 26.4% | UACC-62 melanoma 13.5% | LOX IMVI melanoma 26.2% | SK-MEL-28 melanoma 48.3% | SK-MEL-2 melanoma 75.6% | UO-31 renal 19.3% | TK-10 renal 40.5% | ACHN renal 13.2% | CAKI-1 renal 14.7% | CCRF-CEM leukemia 18.1% | MOLT-4 leukemia 14.6%

COc1ccc(C(=O)c2sc3nc4c(c(-c5cccnc5)c3c2N)CCCC4)cc1OC
inactive: HCT-15 colon 72.8% | HT29 colon 74.3% | SNB-75 CNS 56.4% | SNB-19 CNS 71% | U251 CNS 70.2% | SK-MEL-5 melanoma 59.6% | UACC-62 melanoma 87.6% | LOX IMVI melanoma 70.2% | SK-MEL-28 melanoma 77.9% | SN12C renal 69.8% | UO-31 renal 63.8% | TK-10 renal 90% | ACHN renal 77.1% | CAKI-1 renal 82.8% | A498 renal 48.1% | CCRF-CEM leukemia 55.5% | MOLT-4 leukemia 41.4%

FC(F)(F)c1nc2c(NCc3ccc(-c4ccccc4)cc3)cccc2[nH]1
inactive: HCT-15 colon 68.4% | HT29 colon 84.4% | SNB-75 CNS 90.7% | SNB-19 CNS 117% | U251 CNS 66.6% | SK-MEL-5 melanoma 88.4% | UACC-62 melanoma 72.1% | LOX IMVI melanoma 82.4% | SK-MEL-28 melanoma 92.1% | SN12C renal 88.4% | UO-31 renal 57.5% | TK-10 renal 79.2% | ACHN renal 81.6% | CAKI-1 renal 73.7% | A498 renal 48.7% | CCRF-CEM leukemia 44.8%
active: MOLT-4 leukemia 9%

COc1ccc(CCNc2nc3c(c(=O)n(Cc4ccc(Br)cc4)c(=O)n3C)n2C)cc1OC
inactive: HCT-15 colon 102% | HT29 colon 103% | SNB-75 CNS 84.5% | SNB-19 CNS 94.5% | U251 CNS 92% | SK-MEL-5 melanoma 68% | UACC-62 melanoma 74.8% | LOX IMVI melanoma 94.5% | SK-MEL-28 melanoma 99% | EKVX NSCLC 83.7% | SN12C renal 91.1% | UO-31 renal 70.6% | TK-10 renal 111% | ACHN renal 89.7% | CAKI-1 renal 85.6% | A498 renal 92.6% | CCRF-CEM leukemia 99.7% | MOLT-4 leukemia 88.2%

C=CCSSC1N=CNc2nc[nH]c21 (stereo unspecified)
inactive: HCT-15 colon 52.7% | HT29 colon 50.1% | SNB-75 CNS 46.9% | SNB-19 CNS 89.1% | U251 CNS 70.2% | SK-MEL-5 melanoma 60.7% | UACC-62 melanoma 16.8% | SK-MEL-28 melanoma 114% | EKVX NSCLC 93.8% | SN12C renal 72.9% | UO-31 renal 35.7% | TK-10 renal 29.5% | ACHN renal 42.6% | A498 renal 50.1% | MOLT-4 leukemia 34.9%
active: LOX IMVI melanoma 7.74% | CAKI-1 renal 9.26%

CCc1c(Nc2ccccc2C)nc(N)[nH]c1=O
inactive: HCT-15 colon 98.4% | HT29 colon 110% | SNB-75 CNS 92.9% | SNB-19 CNS 110% | U251 CNS 120% | SK-MEL-5 melanoma 107% | UACC-62 melanoma 110% | LOX IMVI melanoma 107% | SK-MEL-28 melanoma 112% | SK-MEL-2 melanoma 109% | EKVX NSCLC 94.5% | UO-31 renal 90.7% | TK-10 renal 105% | ACHN renal 106% | CAKI-1 renal 90.9% | CCRF-CEM leukemia 100% | MOLT-4 leukemia 99.4%

C#Cc1cccc(NC(=O)c2ccccc2NC(=O)CCl)c1
inactive: HCT-15 colon 68.7% [8.25 µM] | HT29 colon 86.1% [8.25 µM] | SNB-75 CNS 70.5% [8.25 µM] | SNB-19 CNS 74.2% [8.25 µM] | U251 CNS 74.6% [8.25 µM] | SK-MEL-5 melanoma 87.7% [8.25 µM] | UACC-62 melanoma 85.1% [8.25 µM] | LOX IMVI melanoma 91.4% [8.25 µM] | SK-MEL-28 melanoma 102% [8.25 µM] | EKVX NSCLC 94.1% [8.25 µM] | SN12C renal 64.6% [8.25 µM] | UO-31 renal 86.9% [8.25 µM] | TK-10 renal 91% [8.25 µM] | ACHN renal 92% [8.25 µM] | CAKI-1 renal 87.9% [8.25 µM] | A498 renal 107% [8.25 µM] | MOLT-4 leukemia 70.3% [8.25 µM]

Fc1ccc(CNc2cccc3[nH]c(C(F)(F)F)nc23)cc1
inactive: HCT-15 colon 98.3% | HT29 colon 104% | SNB-75 CNS 73.9% | SNB-19 CNS 79.2% | U251 CNS 80.7% | SK-MEL-5 melanoma 96.1% | UACC-62 melanoma 79.6% | LOX IMVI melanoma 99.4% | SK-MEL-28 melanoma 89% | SN12C renal 72.4% | UO-31 renal 84.8% | TK-10 renal 102% | ACHN renal 96.2% | CAKI-1 renal 81.2% | A498 renal 39.7% | CCRF-CEM leukemia 52.4%

Cc1[nH]c(-c2ccc3cc[nH]c3c2)c2c1C(=O)CCCC2
active: SNB-75 CNS 6.65%
inactive: HCT-15 colon 30.6% | HT29 colon 27.4% | SNB-19 CNS 53.1% | U251 CNS 48.5% | SK-MEL-5 melanoma 49.6% | UACC-62 melanoma 24.8% | LOX IMVI melanoma 16.2% | SK-MEL-28 melanoma 66.2% | SK-MEL-2 melanoma 71% | EKVX NSCLC 47.8% | UO-31 renal 22.2% | TK-10 renal 32.7% | ACHN renal 41.2% | CAKI-1 renal 11.9% | A498 renal 44.4% | MOLT-4 leukemia 68.6%

CC(=O)OCCC/C(=C/c1cc2ccccc2c2ccccc12)[N+](=O)[O-]
active: HCT-15 colon -81.8% | HT29 colon -44.7% | SNB-75 CNS -93.6% | SNB-19 CNS -91.1% | U251 CNS -95.4% | SK-MEL-5 melanoma -100% | UACC-62 melanoma -90.2% | LOX IMVI melanoma -70.6% | SK-MEL-28 melanoma -99.5% | EKVX NSCLC -31.7% | SN12C renal -88.9% | UO-31 renal -97% | TK-10 renal -72.2% | ACHN renal -91.7% | CCRF-CEM leukemia -36.1% | MOLT-4 leukemia -28.7%

Cc1cc(C)nc(SC2=C(Nc3cccc(Cl)c3)C(=O)N(Cc3ccccc3)C2=O)n1
active: MOLT-4 leukemia 7.17% [30 µM]
inactive: HCT-15 colon 59.9% [30 µM] | HT29 colon 53.6% [30 µM] | SNB-75 CNS 58.5% [30 µM] | SNB-19 CNS 94.4% [30 µM] | U251 CNS 78.5% [30 µM] | SK-MEL-5 melanoma 50.1% [30 µM] | UACC-62 melanoma 61.4% [30 µM] | SK-MEL-28 melanoma 93.2% [30 µM] | SK-MEL-2 melanoma 75.9% [30 µM] | EKVX NSCLC 56% [30 µM] | SN12C renal 71.9% [30 µM] | UO-31 renal 34% [30 µM] | TK-10 renal 97.2% [30 µM] | ACHN renal 68.2% [30 µM] | CAKI-1 renal 66% [30 µM] | A498 renal 67.2% [30 µM] | CCRF-CEM leukemia 26.2% [30 µM]

CC(C)(C)N1CCC1CN (stereo unspecified)
inactive: HCT-15 colon 126% | HT29 colon 111% | SNB-75 CNS 87.4% | SNB-19 CNS 101% | U251 CNS 117% | SK-MEL-5 melanoma 136% | UACC-62 melanoma 112% | LOX IMVI melanoma 109% | SK-MEL-28 melanoma 105% | EKVX NSCLC 90.1% | SN12C renal 111% | UO-31 renal 91.1% | TK-10 renal 106% | ACHN renal 114% | A498 renal 88.5% | MOLT-4 leukemia 128%

CCCCn1cnc2c(Sc3c([N+](=O)[O-])ncn3C)nc(N)nc21
inactive: HCT-15 colon 91.6% | HT29 colon 99.7% | SNB-75 CNS 84.3% | SNB-19 CNS 96.3% | U251 CNS 101% | SK-MEL-5 melanoma 103% | UACC-62 melanoma 88.9% | LOX IMVI melanoma 107% | SK-MEL-28 melanoma 98.8% | SK-MEL-2 melanoma 112% | SN12C renal 97.6% | UO-31 renal 69.1% | TK-10 renal 102% | ACHN renal 99.8% | CCRF-CEM leukemia 86.9% | MOLT-4 leukemia 49.5%

O=[N+]([O-])c1ccccc1/C=N\NC(=S)N/N=C/c1ccccc1[N+](=O)[O-]
inactive: HCT-15 colon 35.8% | HT29 colon 21.5% | SNB-75 CNS 72.4% | SNB-19 CNS 69% | U251 CNS 62.7% | SK-MEL-5 melanoma 59.1% | UACC-62 melanoma 55.5% | LOX IMVI melanoma 43.4% | SK-MEL-28 melanoma 78.2% | SK-MEL-2 melanoma 56.6% | EKVX NSCLC 70.5% | UO-31 renal 27.4% | TK-10 renal 46.8% | ACHN renal 78.8% | CAKI-1 renal 42.2% | CCRF-CEM leukemia 82.7% | MOLT-4 leukemia 37.8%

CN(C)CCCNc1c2ccccc2nc2ccccc12
inactive: HCT-15 colon 94.1% | HT29 colon 82.8% | SNB-75 CNS 66.9% | SNB-19 CNS 90.5% | U251 CNS 77.1% | SK-MEL-5 melanoma 93.2% | UACC-62 melanoma 105% | LOX IMVI melanoma 96.3% | SK-MEL-28 melanoma 103% | SK-MEL-2 melanoma 99.9% | SN12C renal 95.8% | UO-31 renal 103% | TK-10 renal 81.6% | ACHN renal 100% | CAKI-1 renal 106% | A498 renal 102% | CCRF-CEM leukemia 86.9% | MOLT-4 leukemia 83.3%

Cc1cc(Nc2ccc(C)c(Cl)c2)n2nc(C(F)(F)F)nc2n1
inactive: HCT-15 colon 66.9% | HT29 colon 25.5% | SNB-19 CNS 37.4% | SK-MEL-5 melanoma 75.4% | UACC-62 melanoma 66.9% | LOX IMVI melanoma 12.2% | SK-MEL-28 melanoma 82.8% | SK-MEL-2 melanoma 60.8% | SN12C renal 22.1% | A498 renal 91.9% | CCRF-CEM leukemia 62% | MOLT-4 leukemia 74.1%
active: SNB-75 CNS -30.7% | U251 CNS -18.3% | UO-31 renal -43.2% | TK-10 renal -32.3% | ACHN renal -2.48% | CAKI-1 renal -35.5%

O=C1C=CC(=O)N1c1ccc2c(c1)Cc1cc(F)ccc1-2
inactive: HCT-15 colon 97.1% | HT29 colon 95% | SNB-75 CNS 75.8% | SNB-19 CNS 90.7% | U251 CNS 88.9% | SK-MEL-5 melanoma 98.1% | UACC-62 melanoma 91.6% | LOX IMVI melanoma 104% | SK-MEL-28 melanoma 99.9% | SK-MEL-2 melanoma 107% | UO-31 renal 80.6% | TK-10 renal 99% | ACHN renal 92.6% | CCRF-CEM leukemia 65.2% | MOLT-4 leukemia 43.7%
